PubChem BioAssay (Tox21)
Records with an inconclusive call do not appear. Where a call stands in place of a potency, no number is given. Values without a mark were called inactive. Activity calls are given as the source filed them. Calls come from the whole dose curve; as a rule, active = well fitted cell-killing curve with a large enough effect in the repeat runs; inconclusive = weak or mixed curves, or effect the other way; inactive = flat fitted curve, though single readings scatter.

Columns and labels:
[1] = cAMP Responsive Elements (CRE) small molecule antagonists, cell-based qHTS assay: qHTS cell viability counter screen (AID 2060913); note: nearly all actives have a fitted effect of over 40% in size
Summary of the method: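 CRE-bla HEK293T cells (2,000/well, 18 h) given compound plus NKH477 0.25 uM final for 3 h at 37C; viability counter-screen by CellTiter-Glo luminescence in same wells after 30 min.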

[2] = cAMP Responsive Elements (CRE) small molecule agonists, cell-based qHTS assay: qHTS cell viability counter screen (AID 2060914);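 note: viability read after 3 h of compound exposure; nearly all actives have a fitted effect of over 50% in size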
Summary of the method: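 Cytotoxicity counter screen multiplexed with the CRE-bla reporter assay in HEK 293T cells: 3 h compound exposure at 37 °C, followed by CellTiter-Glo luminescence measured in the same wells.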

c1ccc(COCc2ccccc2)cc1
Potency [1]: inactive | Potency [2]: inactive

CC(C)(C)CC(C)(C)c1ccc(Nc2ccc(C(C)(C)CC(C)(C)C)cc2)cc1
viability change, negative = cytotoxic [1]: -5.06% [at 8.39 µM] | activity change, negative = cytotoxicity [2]: 6.62% [at 8.39 µM]

Nc1ccc(Cl)cc1Cl
Potency [1]: inactive | Potency [2]: inactive

CN=C(NC#N)NCCSCc1nc[nH]c1C
Potency [1]: inactive | Potency [2]: inactive

CCCOC(OCCC)OCCC
Potency [1]: inactive | Potency [2]: inactive

CC/C=C\CC/C=C/CO
Potency [1]: inactive | Potency [2]: inactive

CC1CC(O)CC(C)(C)C1 (centres undefined)
Potency [1]: inactive | Potency [2]: inactive

CCCCCCOC(=O)CCCCC
Potency [1]: inactive | Potency [2]: inactive

COc1cc2ncnc(Nc3ccc(F)c(Cl)c3)c2cc1OCCCN1CCOCC1
Potency [1]: inactive | Potency [2]: inactive

O=Nc1ccc(Nc2ccccc2)cc1
Potency [1]: inactive | Potency [2]: inactive

O=C1NC(=O)c2ccccc21
Potency [1]: inactive | Potency [2]: inactive

OCc1cccc(Oc2ccccc2)c1
Potency [1]: inactive | Potency [2]: inactive

Cc1nc2n(c(=O)c1CCN1CCC(c3noc4cc(F)ccc34)CC1)CCCC2
Potency [1]: inactive | Potency [2]: inactive

[K+]
Potency [1]: inactive | Potency [2]: inactive

CN(C)c1nc(N(C)C)nc(N(C)C)n1
Potency [1]: inactive | Potency [2]: inactive

C=CCOC(=O)CCCCCC
Potency [1]: inactive | Potency [2]: inactive

CC(CN(C)C)CN1c2ccccc2CCc2ccccc21 (centres undefined)
Potency [1]: inactive | Potency [2]: inactive

c1ccc(CNCCNCc2ccccc2)cc1
Potency [1]: inactive | Potency [2]: inactive

CCC(C)[O-].CCC(C)[O-].CCOC(=O)/C=C(/C)[O-].[Al+3]
Potency [1]: inactive | Potency [2]: inactive

CC1(C)C(=O)N(Br)C(=O)N1Cl
Potency [1]: inactive | Potency [2]: inactive

CNC(=O)C(c1ccccc1)c1ccccc1
Potency [1]: inactive | Potency [2]: inactive

Cc1cn[nH]c1
Potency [1]: inactive | Potency [2]: inactive

C[C@]12C=CC(=O)C=C1[C@@H](F)C[C@@H]1[C@@H]2[C@@H](O)C[C@@]2(C)[C@H]1CC[C@]2(O)C(=O)CO
Potency [1]: inactive | Potency [2]: inactive

CC1CCC(C(C)CS)CC1S (centres undefined)
Potency [1]: inactive | Potency [2]: inactive

C[N+](C)(C)CCOC(=O)CCC(=O)OCC[N+](C)(C)C
Potency [1]: inactive | Potency [2]: inactive

C#C[C@]1(O)CC[C@H]2[C@@H]3CCc4cc(O)ccc4[C@H]3CC[C@@]21C
Potency [1]: inactive | Potency [2]: inactive

Cc1c(-c2cccnc2)c2ccccc2n1CCCCC(=O)O
Potency [1]: inactive | Potency [2]: inactive

O=c1[nH]c(=O)n([C@H]2C[C@H](O)[C@@H](CO)O2)cc1Br
Potency [1]: inactive | Potency [2]: inactive

CCN1CCC[C@H]1CNC(=O)c1c(O)c(Cl)cc(Cl)c1OC
Potency [1]: inactive | Potency [2]: inactive

COc1ccc(CN(CCN(C)C)c2ccccn2)cc1
Potency [1]: inactive | Potency [2]: inactive

CN(C)CCCN1c2ccccc2Sc2ccc(Cl)cc21
Potency [1]: inactive | Potency [2]: inactive

COC(=O)c1ccc(NC(C)=O)cc1OC
Potency [1]: inactive | Potency [2]: inactive

CC[C@H](c1ccc(O)cc1)[C@@H](CC)c1ccc(O)cc1
Potency [1]: inactive | Potency [2]: inactive

CCOC(=O)CC(C)O (centres undefined)
Potency [1]: inactive | Potency [2]: inactive

O=C(N[C@@H](Cc1ccccc1)[C@@H](O)C(=O)N1C[C@@H](O)[C@@H](O)C1)c1cc2cc(Cl)ccc2[nH]1
Potency [1]: inactive | Potency [2]: inactive

C[C@H](CS)C(=O)N1CCC[C@H]1C(=O)O
Potency [1]: inactive | Potency [2]: inactive

O=C(O)/C=C/c1ccc(/C=C/C(=O)O)cc1
Potency [1]: inactive | Potency [2]: inactive

CCCc1nc(C)c2c(=O)[nH]c(-c3cc(S(=O)(=O)N4CCN(CC)CC4)ccc3OCC)nn12
Potency [1]: inactive | Potency [2]: inactive

OC1CCCc2ccccc21 (centres undefined)
Potency [1]: inactive | Potency [2]: inactive

CC(C)COC(=O)C(C)C
Potency [1]: inactive | Potency [2]: inactive

CC1=CC(C)C(C=O)CC1 (centres undefined)
Potency [1]: inactive | Potency [2]: inactive

O=Cc1ccc(Cl)c(Cl)c1
Potency [1]: inactive | Potency [2]: inactive

CC(Cc1ccc(O)c(O)c1)C(C)Cc1ccc(O)c(O)c1 (centres undefined)
Potency [1]: inactive | Potency [2]: inactive

Nc1[nH]c(=O)ncc1F
Potency [1]: inactive | Potency [2]: inactive

OCC(O)CS (centres undefined)
Potency [1]: inactive | Potency [2]: inactive

CCOC(=O)CC(=O)c1cc(F)c(Cl)nc1Cl
Potency [1]: inactive | Potency [2]: inactive

CN1CCCC(CC2c3ccccc3Sc3ccccc32)C1 (centres undefined)
Potency [1]: inactive | Potency [2]: inactive

O=C(Nc1cccc(C2=NCCN2)c1)Nc1cccc(C2=NCCN2)c1
viability change, negative = cytotoxic [1]: 0.0426% [at 18.9 µM] | activity change, negative = cytotoxicity [2]: 10.9% [at 18.9 µM]

CCN(CC)c1cccc(C)c1
Potency [1]: inactive | Potency [2]: inactive

CC(C)(C)c1nnc(NS(=O)(=O)c2ccccc2)s1
Potency [1]: inactive | Potency [2]: inactive

CCC1CCC(CCC(=O)O)C1 (centres undefined)
Potency [1]: inactive | Potency [2]: inactive

NC(N)=NC(=O)Cc1c(Cl)cccc1Cl
Potency [1]: inactive | Potency [2]: inactive

O=C1CCCCCO1
Potency [1]: inactive | Potency [2]: inactive

CCN(CC)C(=O)C1CN2CCc3cc(OC)c(OC)cc3C2CC1OC(C)=O (centres undefined)
Potency [1]: inactive | Potency [2]: inactive

CCCCCCCCCCOC(=O)c1ccccc1C(=O)OCCCCCCCC
Potency [1]: inactive | Potency [2]: inactive

Cc1ccc(C2OC[C@@H]3OC(c4ccc(C)cc4)O[C@H]([C@H](O)CO)[C@@H]3O2)cc1 (some centres undefined)
Potency [1]: inactive | Potency [2]: inactive

CCC(=O)Nc1cccc(N)c1
Potency [1]: inactive | Potency [2]: inactive

O=C1CCC/C=C\CCCCCCCCCC1
Potency [1]: inactive | Potency [2]: inactive

O=C(O)c1cccc(Cl)n1
Potency [1]: inactive | Potency [2]: inactive

CN1CCOC(c2ccccc2)c2ccccc2C1 (centres undefined)
Potency [1]: inactive | Potency [2]: inactive

O=S(=O)(c1ccccc1)c1ccc(Cl)cc1
Potency [1]: inactive | Potency [2]: inactive

O=C(O)c1ccc(O)cc1
Potency [1]: inactive | Potency [2]: inactive

C=C(C)C(=O)NCCC[N+](C)(C)C
Potency [1]: inactive | Potency [2]: inactive

C=CC(=C)CCCC(C)(C)OC(C)=O
Potency [1]: inactive | Potency [2]: inactive

CC1(C)OC(=O)NC1=O
Potency [1]: inactive | Potency [2]: inactive

Cc1cc(O)c(C)c(C)c1O
Potency [1]: inactive | Potency [2]: inactive

CNC[C@H](O)c1ccc(O)c(O)c1
Potency [1]: inactive | Potency [2]: inactive

C1COC1
Potency [1]: inactive | Potency [2]: inactive

CCOC(=O)[C@H](CCc1ccccc1)N[C@@H](C)C(=O)N1Cc2cc(OC)c(OC)cc2C[C@H]1C(=O)O
Potency [1]: inactive | Potency [2]: inactive

COc1cc2nc(N3CCN(C(=O)C4CCCO4)CC3)nc(N)c2cc1OC (centres undefined)
Potency [1]: inactive | Potency [2]: inactive

COc1ccccc1OCCNCC(O)COc1cccc2[nH]c3ccccc3c12 (centres undefined)
Potency [1]: inactive | Potency [2]: inactive

O=C(/C=C/c1ccccc1)OCc1ccccc1
Potency [1]: inactive | Potency [2]: inactive

COc1ccc([C@@H]2CC(=O)c3c(O)cc(O[C@@H]4O[C@H](CO[C@@H]5O[C@@H](C)[C@H](O)[C@@H](O)[C@H]5O)[C@@H](O)[C@H](O)[C@H]4O)cc3O2)cc1OC
Potency [1]: inactive | Potency [2]: inactive

Oc1ccc2cc(SSc3ccc4cc(O)ccc4c3)ccc2c1
Potency [1]: inactive | Potency [2]: inactive

CCCCCCCCCC
Potency [1]: inactive | Potency [2]: inactive

CCCCCCC1CCC(=O)O1 (centres undefined)
Potency [1]: inactive | Potency [2]: inactive

BrC(Br)C(Br)Br
Potency [1]: inactive | Potency [2]: inactive

N=C(N)c1ccc2cc(OC(=O)c3ccc(N=C(N)N)cc3)ccc2c1
Potency [1]: inactive | Potency [2]: inactive

C#CC(C)(CC)OC(=O)c1ccccc1C(=O)O (centres undefined)
Potency [1]: inactive | Potency [2]: inactive

O=C1CC[C@@H](C(=O)O)N1
Potency [1]: inactive | Potency [2]: inactive

CC(=O)c1ccc(C)cc1
Potency [1]: inactive | Potency [2]: inactive

O=C(O)[C@H](O)[C@@H](O)[C@H](O[C@@H]1O[C@H](CO)[C@H](O)[C@H](O)[C@H]1O)[C@H](O)CO
Potency [1]: inactive | Potency [2]: inactive

Cc1cc(C)n(CO)n1
Potency [1]: inactive | Potency [2]: inactive

CCn1nc(C(=O)O)c(=O)c2cc3c(cc21)OCO3
Potency [1]: inactive | Potency [2]: inactive

CC(=O)OCC(=O)Nc1cc(C#N)cc(NC(=O)COC(C)=O)c1Cl
Potency [1]: inactive | Potency [2]: inactive

Cc1ccc(O)c(-n2nc3ccccc3n2)c1
Potency [1]: inactive | Potency [2]: inactive

NC(CO)(CO)CO
Potency [1]: inactive | Potency [2]: inactive

O=c1[nH]c(=O)n([C@H]2C[C@H](O)[C@@H](CO)O2)cc1I
Potency [1]: inactive | Potency [2]: inactive

NCCCCCCN
Potency [1]: inactive | Potency [2]: inactive

O=C1NC2CCCCN2C12CCN(CCCN1c3ccccc3CCc3ccc(Cl)cc31)CC2 (centres undefined)
Potency [1]: inactive | Potency [2]: inactive

CCN(CC)CCOc1ccc2c(c1)C(=O)c1cc(OCCN(CC)CC)ccc1-2
Potency [1]: inactive | Potency [2]: inactive

CC(C)=CCC/C(C)=C/C=N/O
Potency [1]: inactive | Potency [2]: inactive

CCCCCc1ccco1
Potency [1]: inactive | Potency [2]: inactive

Fc1ccc(C(c2ccc(F)cc2)N2CCNCC2)cc1
Potency [1]: inactive | Potency [2]: inactive

O=C(c1ccc(O)cc1)c1ccc(O)cc1
Potency [1]: inactive | Potency [2]: inactive

NC(Cc1c[nH]c2ccccc12)C(=O)O (centres undefined)
Potency [1]: inactive | Potency [2]: inactive

COc1cc([C@@H]2c3cc4c(cc3[C@@H](O[C@@H]3O[C@@H]5CO[C@@H](C)O[C@H]5[C@H](O)[C@H]3O)[C@H]3COC(=O)[C@H]23)OCO4)cc(OC)c1O
Potency [1]: inactive | Potency [2]: inactive

CC(C)=CC(=O)O
Potency [1]: inactive | Potency [2]: inactive

CCCCCCCCCCCCCCC1CO1 (centres undefined)
Potency [1]: inactive | Potency [2]: inactive

CC(C[N+](C)(C)C)OC(N)=O (centres undefined)
Potency [1]: inactive | Potency [2]: inactive

Cc1ccsc1C(=CCCN1CCC[C@@H](C(=O)O)C1)c1sccc1C
Potency [1]: inactive | Potency [2]: inactive

CC1=C2[C@@H]([C@H](C)CC[C@H]2/C=C(\C)C(=O)O)[C@H](O)C1
Potency [1]: inactive | Potency [2]: inactive
